Source: PubChem BioAssay
Active and inactive are the calls of the source. Unless noted, how the calls were made is not given here.

Assays:
[1] = resazurin metabolic signal in HepG2 cells – cell-based, resazurin fluorescence, 24 h, PK04 Diversity Set, profiling panel (AID 1172); settings: HepG2 viability, higher = more signal
[2] = budding yeast growth changes without added modifier – OD600, strain BY4716, 24 h, basal condition, primary screen (AID 1173); settings: S. cerevisiae BY4716 growth, OD600, 24 h; higher = more signal, called active from +8 up or from −8 down
[3] = viability profiling in MM1S myeloma cells – cell-based, resazurin fluorescence, basal, 24 h, PK04 Diversity Set, profiling panel (AID 1174); settings: higher = more signal, called active from +8 up or from −8 down;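 further: MM1S multiple myeloma cell line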
[4] = target: Dihydroorotate dehydrogenase (quinone), mitochondrial (Plasmodium falciparum (isolate 3D7)) (UniProt Q08210); experiment: inhibition of P. falciparum DHODH – biochemical, C-terminal His tag, absorbance 600 nm, primary screen (AID 1175); settings: PfDHODH enzyme, DCIP absorbance 600 nm; higher = more signal, called active from +8 up or from −8 down;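 further: recombinant parasite enzyme with a five histidine tag at its C terminus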
[5] = inhibition of PAO1 biofilm formation – strain PAO1, LB-PBS medium, absorbance 600 nm, primary screen (AID 1176); settings: P. aeruginosa PAO1 growth/biofilm, A600, 12 h; higher = more signal
[6] = growth modulation of vineyard yeast isolate – strain RM11-1a, OD600, basal, 24 h, primary screen (AID 1177);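 further: cultures grown under basal conditions with no added stressor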; settings: S. cerevisiae RM11-1a growth, OD600, 24 h; higher = more signal, called active from +8 up or from −8 down
[7] = growth of efflux-deficient E. coli DRC39 – strain DRC39, OD650, 24 h, E. coli filamentation inducers, primary screen (AID 1178);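 further: growth measured as culture turbidity by optical density at 650 nm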; settings: E. coli DRC39 acrAB, higher = more signal, called active from +8 up or from −8 down
[8] = growth of efflux-deficient E. coli DRC39 – strain DRC39, OD650, 48 h, E. coli filamentation inducers, primary screen (AID 1179);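 further: screen aims at cell division blockers that make cells filament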; settings: E. coli DRC39 delta-acrAB growth, higher = more signal, called active from +8 up or from −8 down
[9] = viability profiling in RPMI8226 myeloma cells – cell-based, resazurin fluorescence, basal, 24 h, PK04 Diversity Set, profiling panel (AID 1180); settings: higher = more signal;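 further: RPMI8826 multiple myeloma cell line at 5000 cells per well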
[10] = target: E3 ubiquitin-protein ligase XIAP (Homo sapiens) (UniProt P98170); experiment: small molecules binding XIAP protein – biophysical, small-molecule microarray, fluorescence 635 nm, primary screen (AID 1181); settings: higher = more signal;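 further: score merges 667 nm emission and signal to noise over triplicate slides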
[11] = tested on: XIP peptide (Xip251-270) binding; experiment: XIP fragment 251-270 binding compounds – biochemical, small-molecule microarray, fluorescence 635/667 nm, 0.1 µg/mL protein, primary screen (AID 1182); settings: fluorescent protein binding, 635 nm, higher = more signal, called active from +8 up or from −8 down
XIP peptide (Xip251-270) = experiment: compounds binding XIP fragment 251-270 – biochemical, small-molecule microarray, fluorescence 635/667 nm, 0.5 µg/mL protein, primary screen (AID 1183); settings: fluorescence 635 nm, higher = more signal
[12] = blood-stage malaria parasite viability loss – strain 3D7, DAPI fluorescence, 100 nL, primary screen (AID 1184);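 further: parasites grown inside human red blood cells in medium with human serum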; settings: P. falciparum 3D7 growth, 3 d, higher = more signal
[13] = target: Homeobox protein Hox-A13 (Mus musculus) (UniProt Q62424); experiment: disruptors of Hoxa13 oligonucleotide interaction – biochemical, fluorescence polarization, labeled oligonucleotide, primary screen (AID 1185); settings: Hoxa13:DNA binding, 15 min, higher = more signal, called active from +8 up or from −8 down
[14] = blockers of DNA damage checkpoint Chk1 activation – imaging, HeLa, hydroxyurea, phospho-Chk1 antibody, percent positive cells, primary screen (AID 1186); settings: hydroxyurea-induced phospho-Chk1 immunofluorescence imaging, higher = more signal
[15] = blockers of DNA damage checkpoint Chk1 activation – imaging, HeLa, hydroxyurea, phospho-Chk1 nuclear intensity, primary screen (AID 1187); settings: hydroxyurea-induced phospho-Chk1 immunofluorescence imaging, higher = more signal

Sequence of Dihydroorotate dehydrogenase (quinone), mitochondrial (Plasmodium falciparum (isolate 3D7)) (Q08210 whole entry, looked up): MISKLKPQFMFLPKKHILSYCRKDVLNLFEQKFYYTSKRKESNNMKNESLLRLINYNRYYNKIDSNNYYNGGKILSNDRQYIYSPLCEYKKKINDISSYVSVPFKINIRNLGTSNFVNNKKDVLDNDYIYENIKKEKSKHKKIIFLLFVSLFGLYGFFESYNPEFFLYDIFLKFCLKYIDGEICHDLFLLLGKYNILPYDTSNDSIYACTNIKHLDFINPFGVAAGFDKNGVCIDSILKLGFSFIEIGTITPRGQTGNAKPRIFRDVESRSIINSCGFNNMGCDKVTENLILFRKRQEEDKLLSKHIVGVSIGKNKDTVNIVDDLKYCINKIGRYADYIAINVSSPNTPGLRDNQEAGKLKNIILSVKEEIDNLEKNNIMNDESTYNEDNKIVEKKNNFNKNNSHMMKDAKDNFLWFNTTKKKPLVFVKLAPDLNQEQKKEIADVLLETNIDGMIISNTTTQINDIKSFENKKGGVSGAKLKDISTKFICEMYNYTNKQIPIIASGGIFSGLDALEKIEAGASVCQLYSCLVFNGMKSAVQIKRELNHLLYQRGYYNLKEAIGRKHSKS
Sequence of Homeobox protein Hox-A13 (Mus musculus) (Q62424 whole entry, looked up): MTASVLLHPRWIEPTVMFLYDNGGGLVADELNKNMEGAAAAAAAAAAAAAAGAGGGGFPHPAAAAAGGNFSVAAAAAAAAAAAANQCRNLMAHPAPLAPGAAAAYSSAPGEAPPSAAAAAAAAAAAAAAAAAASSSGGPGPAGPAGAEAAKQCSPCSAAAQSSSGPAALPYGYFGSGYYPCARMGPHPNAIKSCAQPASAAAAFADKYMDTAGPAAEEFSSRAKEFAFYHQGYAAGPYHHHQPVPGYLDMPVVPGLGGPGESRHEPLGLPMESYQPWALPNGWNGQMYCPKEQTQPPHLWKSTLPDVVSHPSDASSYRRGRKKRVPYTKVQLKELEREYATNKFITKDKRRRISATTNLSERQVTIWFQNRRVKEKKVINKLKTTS
Sequence of E3 ubiquitin-protein ligase XIAP (Homo sapiens) (P98170 whole entry, looked up, the tested form may be a part): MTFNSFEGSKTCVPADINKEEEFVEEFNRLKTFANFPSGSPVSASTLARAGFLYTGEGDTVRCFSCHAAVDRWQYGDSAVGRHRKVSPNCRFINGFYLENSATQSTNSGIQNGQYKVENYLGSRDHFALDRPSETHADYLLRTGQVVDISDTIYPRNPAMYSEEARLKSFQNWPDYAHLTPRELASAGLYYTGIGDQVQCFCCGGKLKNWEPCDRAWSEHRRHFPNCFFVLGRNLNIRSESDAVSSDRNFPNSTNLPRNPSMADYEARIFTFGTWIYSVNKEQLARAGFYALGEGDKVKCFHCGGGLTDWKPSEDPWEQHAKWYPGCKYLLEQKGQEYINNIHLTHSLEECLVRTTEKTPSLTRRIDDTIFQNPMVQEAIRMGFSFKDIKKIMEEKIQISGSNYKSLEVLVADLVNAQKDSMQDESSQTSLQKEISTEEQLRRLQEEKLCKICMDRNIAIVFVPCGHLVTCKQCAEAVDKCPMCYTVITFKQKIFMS

Structure (SMILES) | z-score [1] | z-score [2] | z-score [3] | composite z-score [4] | z-score [5] | z-score [6] | z-score [7] | z-score [8] | z-score [9] | composite z-score [10] | composite z-score [11] | composite z-score (XIP peptide (Xip251-270)) | z-score [12] | z-score [13] | z-score [14] | z-score [15]
O=C1OCC=C[C@H]2OC34C=CCN(Cn5nnc6ccccc65)C(=O)[C@H]3N(CCCCCCO)C(=O)[C@@H]4[C@@H]12 (some centres undefined) | -0.214 | -0.344 (inactive) | 0.0473 (inactive) | -1.32 (inactive) | 0.481 (inactive) | -0.91 (inactive) | 0.239 (inactive) | 0.163 (inactive) | -0.134 | 0.233 | -0.231 (inactive) | -0.714 | -0.508 | -4.69 (inactive) | 0.197 (inactive) | 0.521 (inactive)
O=C1NC(=O)C2C1C=CC(C(O)c1c(F)cccc1Cl)N2Nc1ccccn1 (centres undefined) | -1.73 | 1.19 (inactive) | -1.65 (inactive) | 0.722 (inactive) | 0.543 (inactive) | -0.0601 (inactive) | -0.883 (inactive) | -0.0739 (inactive) | -1.74 | 0.118 | 0.49 (inactive) | 0.833 | -0.362 | -2.19 (inactive) | 0.578 (inactive) | 0.135 (inactive)
COC(=O)C1(Cc2ccccc2)C=C2C(=C(C(C)C)C(=O)C2C)CN1 (centres undefined) | -0.88 | 0.736 (inactive) | -2.2 (inactive) | -1.72 (inactive) | 1.35 (inactive) | 0.905 (inactive) | -0.999 (inactive) | -0.927 (inactive) | -1.59 | 0.0493 | 0.0989 (inactive) | 0.648 | -1.07 | -9.8 (active) | 0.366 (inactive) | 0.602 (inactive)
O=C1OC[C@@H](c2ccccc2)N2CC(/C=C/c3ccccc3)=CC12 (some centres undefined) | 0.015 | -2.25 (inactive) | 0.0637 (inactive) | 0.685 (inactive) | -0.14 (inactive) | 0.388 (inactive) | -0.338 (inactive) | -0.827 (inactive) | 0.594 | -0.102 | 0.587 (inactive) | 0.0221 | 0.643 | -1.36 (inactive) | -0.303 (inactive) | -0.493 (inactive)
C=CCNC(=O)[C@H]1[C@@H]2C(=O)O[C@@H](c3ccccc3)[C@@H](c3ccccc3)N2[C@@H](c2ccccc2OCCO)[C@]12C(=O)N(C(=O)OCCOC)c1ccc(C#CC3=CCCCC3)cc12 | -1.22 | 1.22 (inactive) | -5.62 (inactive) | 1.09 (inactive) | 1.37 (inactive) | 2.81 (inactive) | -0.29 (inactive) | 0.286 (inactive) | -4.42 | 0.106 | 0.234 (inactive) | 0.719 | -2.12 | 0.724 (inactive) | 0.557 (inactive) | 1.47 (inactive)
CN(C)CCCN1C(=O)[C@@]2(c3ccc([N+](=O)[O-])cc3)CC(=O)N(CC34CC5CC(CC(C5)C3)C4)[C@@H]2c2ccc(CO)cc21 | -0.349 | 0.24 (inactive) | -0.752 (inactive) | -7.42 (inactive) | -0.121 (inactive) | 0.536 (inactive) | 0.384 (inactive) | 0.567 (inactive) | -0.959 | -0.02 | -0.0347 (inactive) | 0.35 | -0.428 | -2.47 (inactive) | -0.411 (inactive) | -0.112 (inactive)
CN(C)CCCCNC(=O)[C@H]1C[C@H]2C(=O)N3CCC[C@H]3C(=O)N2[C@H]1c1ccc(O)cc1 | 0.769 | -0.659 (inactive) | 0.949 (inactive) | -0.884 (inactive) | 1.99 (inactive) | -0.35 (inactive) | -0.476 (inactive) | -0.565 (inactive) | -0.536 | -0.192 | -0.301 (inactive) | 0.538 | -1.25 | -0.12 (inactive) | 0.331 (inactive) | 0.513 (inactive)
CCCc1cccc(=O)o1 | 0.866 | 0.68 (inactive) | 0.821 (inactive) | -0.661 (inactive) | 0.353 (inactive) | -0.243 (inactive) | -0.161 (inactive) | 0.846 (inactive) | 0.819 | -0.0721 | 0.684 (inactive) | -0.0514 | 0.581 | -1.77 (inactive) | 0.0999 (inactive) | 0.549 (inactive)
NC(=O)NCC#Cc1ccc2c(c1)[C@]1(C(=O)N2)[C@H](C(=O)O)[C@H]2C(=O)O[C@H](c3ccccc3)[C@H](c3ccccc3)N2[C@@H]1c1ccccc1OCCO | 1.03 | -1.81 (inactive) | 0.837 (inactive) | -0.988 (inactive) | 2.75 (inactive) | -0.888 (inactive) | 0.525 (inactive) | 1.16 (inactive) | 1 | -0.0599 | 0.638 (inactive) | 0.823 | 0.828 | -5.72 (inactive) | -0.0005 (inactive) | 0.287 (inactive)
